Data published in the OligoGym collection.
Further: reference of the scale not given here.

What follows are sequences tested against SLC25A25 (assay: pooled miR-30 sensor sort-seq; sequence = guide strand). Conditions: shRNA.
TAGACTGCAAGGTCGATGCCGG was tested, and the sensor-assay potency score (higher = more potent) was -0.614.
TATCTTGACTCCCAAGTCCCGC showed a sensor-assay potency score (higher = more potent) of -1.03.
Sequence AAATTCTTCAAAGTCTAGCTGC has a sensor-assay potency score (higher = more potent) of 0.318.
TCCACTGTGAACTCATCCGGGA was tested, and the sensor-assay potency score (higher = more potent) was -0.99.
For TTCTTTTTGTCCAAACTCTTAA, the sensor-assay potency score (higher = more potent) was -1.04.
TAGTCTCTCCACTCGTTCCAGT showed a sensor-assay potency score (higher = more potent) of -0.705.
Sequence TTCTCGTAGACCACGTAGCTGA has a sensor-assay potency score (higher = more potent) of -0.478.
TGCATGAGCACCTTGAGCCTGT gave a sensor-assay potency score (higher = more potent) of -0.00686.
In the case of TAAATGACAACTTCTAACGTCC, the sensor-assay potency score (higher = more potent) was 0.0926.
TTGAGCGTCTCGTAGACTGCAA was tested, and the sensor-assay potency score (higher = more potent) was 0.033.

What follows are sequences tested against SLC25A30 in the same assay as above. Conditions: shRNA.
Work on TTCAATGAATAGTCGCTTCAAG yielded a sensor-assay potency score (higher = more potent) of -0.455.
In the case of TGTAGCCAGAACATCTGCCATC, the sensor-assay potency score (higher = more potent) was -1.32.
TAAGTGCCTATCTTGATGGTGC gave a sensor-assay potency score (higher = more potent) of 0.212.
With TAAATGTTCATGAAGTTGCCTA the sensor-assay potency score (higher = more potent) was -0.274.
TATCGGTAGAGTTTCATCTTCT showed a sensor-assay potency score (higher = more potent) of 0.16.
TTATCGGTAGAGTTTCATCTTC was tested, and the sensor-assay potency score (higher = more potent) was -0.374.
TTGCTTTGCGCTTGCATCCGAA was tested, and the sensor-assay potency score (higher = more potent) was -1.2.
With TAGAGTTTCATCTTCTGGGCGT the sensor-assay potency score (higher = more potent) was 0.316.
Work on TGTCTGTAACAAGCAATCCAGG yielded a sensor-assay potency score (higher = more potent) of -1.42.
Work on TATCATTCCTCCTTGAATGGTG yielded a sensor-assay potency score (higher = more potent) of -0.0231.
TTATAGAGAGCAAAAAACCCTT was tested, and the sensor-assay potency score (higher = more potent) was -0.63.

What follows are sequences tested against SLC25A38 in the same assay as above. Conditions: shRNA.
TATATTTTTGGTCTGGTTGTAA was tested, and the sensor-assay potency score (higher = more potent) was 0.16.
Sequence TAACATAAGCGTTTCCACCGTG has a sensor-assay potency score (higher = more potent) of 0.26.
TGAGTTTTGATAACATCCGCAG showed a sensor-assay potency score (higher = more potent) of -0.615.
TATGAATTGATGACTCCTCTTT gave a sensor-assay potency score (higher = more potent) of 0.416.
Sequence TATGAGTTTTGATAACATCCGC has a sensor-assay potency score (higher = more potent) of -0.0581.
TTGATGACTCCTCTTTTGGAGA was tested, and the sensor-assay potency score (higher = more potent) was -1.04.
With TAGGACTTCATCTTACTGCAGA the sensor-assay potency score (higher = more potent) was -0.516.
TTGAAAATAAGTGTCACTGCTT was tested, and the sensor-assay potency score (higher = more potent) was 0.827.
Sequence TTTGATAACATCCGCAGGTTGA has a sensor-assay potency score (higher = more potent) of -0.428.
Work on ATAGGTGACATACAGACCCCTG yielded a sensor-assay potency score (higher = more potent) of -0.876.
AAGAGTACAGCCAACATCCCAA showed a sensor-assay potency score (higher = more potent) of -0.0219.
Sequence ATGAGTTTTGATAACATCCGCA has a sensor-assay potency score (higher = more potent) of 0.0272.

What follows are sequences tested against SLC25A3 in the same assay as above. Conditions: shRNA.
With TTTTCTTTATTCAACACAGATA the sensor-assay potency score (higher = more potent) was -1.15.
Work on TACAAATGTTACAACCAGCTGC yielded a sensor-assay potency score (higher = more potent) of 0.505.
Sequence TTAAGTGTAACTGAGAATCCGT has a sensor-assay potency score (higher = more potent) of 0.392.
TTGCACAAAAGACTCCAGCTAT showed a sensor-assay potency score (higher = more potent) of 0.0495.
In the case of TTGAGGACCAGAGAAGCACTGC, the sensor-assay potency score (higher = more potent) was 0.0253.
TTCACAACTGTACTCTTCCACG gave a sensor-assay potency score (higher = more potent) of -0.783.
For TAAATCTGAAACTCTTGCCTTA, the sensor-assay potency score (higher = more potent) was 0.121.
